Screening results as filed in PubChem.
BoNT-F LC inh = inhibitors of Botulinum neurotoxin F light chain protease. hit rate 0.22% among 360,000. Multiplex microsphere protease cleavage assay, flow cytometry. inhibition, % at 10 µM. AID 588497; in the data active = inhibition above about 35%, passing the limit was not always enough; inconclusive = no clear call, values can overlap the other calls; note: plate controls were buffer without enzyme for full effect and enzyme alone for no effect
TcdB inh = blocks C. difficile toxin B glycohydrolase activity | AID 652162 | TcdB glycohydrolase enzymatic assay, plate reader | P18177 | hit rate 0.24% among 350,000 | inhibition, % at 9.99 µM; in the data active = inhibition above about 10%
BoNT A protease = BoNT A light chain protease inhibition. multiplex microsphere protease substrate cleavage, flow cytometry. inhibition, % at 10 µM. hit rate 0.17% among 360,000. AID 588499; note: plate controls were buffer without enzyme for full effect and enzyme alone for no effect
Anthrax LF prot = inhibitors of Bacillus anthracis lethal factor protease. hit rate 0.12% among 360,000. P15917. inhibition, % at 10 µM. multiplex microsphere protease cleavage assay, LF; note: plate controls were buffer without enzyme for full effect and enzyme alone for no effect
Bead autofluor = counter-screen for toxin protease inhibitors: compound fluorescence; hit rate 3.1% among 360,000; compound autofluorescence counterscreen, microsphere flow cytometry; hits give high values; AID 624483; fluorescence intensity (concentration not given with the values); in the data active = fluorescence intensity above about 16000; inconclusive = no clear call, values can overlap the other calls
Starred values were filed as active, the others as inactive. Many of the other results were omitted from the sample, so hits are more common in it than they were. Cut-off read from the data, not from the text of the source, unless noted: active = inhibition above about 30%; inconclusive = no clear call, values can overlap the other calls; inactive = below that.

`C=CCN1/C(=C(\C#N)C2=NS(=O)(=O)c3ccccc32)N(C)c2ccccc21` gave BoNT-F LC inh 1.7, BoNT A protease -0.9, Anthrax LF prot -1.8 and Bead autofluor 16828*.
For CCOC(=O)CSc1nc(C)cc(C)n1 the results were BoNT-F LC inh -1.3, BoNT A protease 0.2, Anthrax LF prot 1.4 and Bead autofluor 2533.
`CCCNS(=O)(=O)c1cccc(C(=O)NC2CCCc3ccccc32)c1` (stereo unspecified) gave BoNT-F LC inh 2.6, BoNT A protease 1.0, Anthrax LF prot -0.8 and Bead autofluor 22288*.
Screening C[C@H]1CN([C@@H](C)CO)S(=O)(=O)c2ccc(C#CC(C)(C)O)cc2O[C@@H]1CN(C)C(=O)C1CCCCC1 returned TcdB inh 1.5.
COCC(=O)Nc1ccc2c(c1)[C@H]1C[C@@H](CC(=O)N(C)C)O[C@@H](CO)[C@H]1O2 was read as TcdB inh 0.0.
`C[C@H]1CCCCO[C@@H](CN(C)S(=O)(=O)c2ccc(Cl)cc2)[C@@H](C)CN([C@@H](C)CO)C(=O)c2cc(NS(C)(=O)=O)ccc2O1` gave TcdB inh 1.5.
`COc1nc(C)ccc1-c1noc(-c2ccco2)n1` gave BoNT-F LC inh -0.1, BoNT A protease 0.4, Anthrax LF prot -6.4 and Bead autofluor 20448*.
Screening CC(=O)N(C)C[C@@H]1Oc2ncc(C#Cc3ccccc3)cc2C(=O)N([C@H](C)CO)C[C@@H]1C returned TcdB inh 0.4.
Screening O=c1cc(/C=C/c2ccccc2)oc2ccccc12 returned BoNT-F LC inh 5.9, BoNT A protease inconclusive, Anthrax LF prot 1.1 and Bead autofluor 22100*.
For CCCNC(=O)Nc1ccc2c(c1)C(=O)N(C)C[C@H](OC)[C@@H](C)CN(Cc1ccc(-c3ccccn3)cc1)[C@H](C)CO2 the results were TcdB inh -0.3.
Screening O=C(C[C@H]1C=C[C@H](NC(=O)c2ccccc2)[C@H](CO)O1)NCc1ccncn1 returned TcdB inh 0.7.
`Oc1ccccc1NCC(O)Cn1ccc2ccccc21` (stereo unspecified) gave BoNT-F LC inh -2.7, BoNT A protease inconclusive, Anthrax LF prot 0.3 and Bead autofluor 22217*.
For COc1cccc(Oc2cn[nH]c2-c2ccc(O)cc2O)c1 the results were BoNT-F LC inh -9.0, BoNT A protease 1.1, Anthrax LF prot 0.4 and Bead autofluor 6129.
O=C(Nc1ccccc1F)N(Cc1ccc(F)cc1)Cc1nc2ccccc2c(=O)[nH]1 was read as BoNT-F LC inh -4.9, TcdB inh 24.2*, BoNT A protease -0.5, Anthrax LF prot 3.5 and Bead autofluor 4992.
For Nc1ccccc1C#Cc1ccccc1 the results were BoNT-F LC inh 0.3, TcdB inh -1.9, BoNT A protease 0.6, Anthrax LF prot -3.5 and Bead autofluor 3624.
Screening O=S(=O)(N1CCOCC1)N1CCCN(S(=O)(=O)N2CCOCC2)CC1 returned BoNT-F LC inh 4.8, BoNT A protease 0.6, Anthrax LF prot -4.0 and Bead autofluor 4852.
For C[C@@H]1CCCCO[C@H](CN(C)C(=O)Nc2ccc(C(F)(F)F)cc2)[C@H](C)CN([C@@H](C)CO)C(=O)c2cc(NS(C)(=O)=O)ccc2O1 the results were TcdB inh 1.4.
`Cc1c(NC(=O)/C=C/c2cccs2)c(=O)n(-c2ccccc2)n1C` gave BoNT-F LC inh -1.4, BoNT A protease -0.2, Anthrax LF prot -0.2 and Bead autofluor 22938*.
For COc1ccc2c3c(n(C)c2c1)[C@@H](CO)N(Cc1ccccc1)CC31CCN(S(=O)(=O)c2ccc(C)cc2)CC1 the results were TcdB inh 0.6.
O=C(Cc1nc(-c2ccc([N+](=O)[O-])cc2)cs1)Nc1ccccc1 was read as BoNT-F LC inh 0.9, TcdB inh 3.1, BoNT A protease 2.5, Anthrax LF prot -5.4 and Bead autofluor 21221*.
Screening CCCNC(=O)[C@@H]1[C@@H](CO)[C@@H]2Cn3c(ccc(-c4cccnc4)c3=O)[C@H]1N2C(=O)Nc1ccccc1 returned TcdB inh -0.2.
Screening Cc1onc(-c2ccccc2Cl)c1C(=O)Nc1ccc(F)c(F)c1 returned BoNT-F LC inh -3.1, BoNT A protease 0.1, Anthrax LF prot -13.8 and Bead autofluor 22619*.
For CC(C)(C)CNc1cc(N2CCOCC2)ccc1[N+](=O)[O-] the results were BoNT-F LC inh 0.4, TcdB inh 2.3, BoNT A protease -0.8, Anthrax LF prot 2.0 and Bead autofluor 4446.
CS(=O)(=O)N1CCN(c2ccc([N+](=O)[O-])c(NCCN3CCOCC3)c2)CC1 was read as BoNT-F LC inh -13.2, BoNT A protease -5.1, Anthrax LF prot -12.9 and Bead autofluor 18351*.
`Cc1ccc(S(=O)(=O)N(C)C[C@@H]2OCCCC[C@@H](C)Oc3ccc(NS(=O)(=O)c4ccc(F)cc4)cc3C(=O)N([C@@H](C)CO)C[C@@H]2C)cc1` gave TcdB inh 0.1.
